# Compounds with a hit are over-represented: about 2.9% of the library has one in this group of screens.
# PLCb3 inh = blocks human PLC-beta3 enzyme activity; Q01970; Purified PLC-beta3, fluorogenic substrate, fluorescence; inhibition, % at 12.2 µM; actives 0.18% (n = 370,000); in the data active = inhibition above about 11%;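 also: 0% = median of compound wells on plate and 100% = full blocker control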
# PLCg1 inh = blocks human PLC-gamma1 enzyme activity. P19174. actives 0.84% (n = 370,000). purified PLC-gamma1, fluorogenic substrate, fluorescence. inhibition, % at 12.2 µM; in the data active = inhibition above about 9.5%
# ADAM17 inh = inhibitors of human ADAM17; P78536; recombinant ADAM17, EDANS/DABCYL FRET peptide cleavage; inhibition, % at 6.95 µM; actives 0.83% (n = 370,000);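 active = inhibition above the mean of compounds lying between control limits plus 3 SD, set per campaign, cut at about 8.5% in these data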;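 also: 0% = DMSO-only wells as the low control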
# Target sequence (P78536 215-824 limits assumed): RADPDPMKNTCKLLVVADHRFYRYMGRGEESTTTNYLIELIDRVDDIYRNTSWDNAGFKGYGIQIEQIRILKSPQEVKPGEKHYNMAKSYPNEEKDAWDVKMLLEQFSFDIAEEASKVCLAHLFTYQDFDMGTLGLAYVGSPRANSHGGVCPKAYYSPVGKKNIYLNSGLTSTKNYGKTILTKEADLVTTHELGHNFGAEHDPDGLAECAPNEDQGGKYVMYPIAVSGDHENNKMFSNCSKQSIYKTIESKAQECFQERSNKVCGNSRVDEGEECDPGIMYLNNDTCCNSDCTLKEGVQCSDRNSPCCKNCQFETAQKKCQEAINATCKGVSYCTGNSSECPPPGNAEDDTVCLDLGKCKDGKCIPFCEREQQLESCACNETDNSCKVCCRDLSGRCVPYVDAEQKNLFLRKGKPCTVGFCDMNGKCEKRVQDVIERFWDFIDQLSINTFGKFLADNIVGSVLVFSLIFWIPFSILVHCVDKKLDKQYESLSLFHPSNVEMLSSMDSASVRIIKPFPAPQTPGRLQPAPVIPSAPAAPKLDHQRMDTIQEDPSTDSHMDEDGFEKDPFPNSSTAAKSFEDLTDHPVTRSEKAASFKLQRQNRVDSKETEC
# KLK7 zymogen act = activates the human kallikrein-7 zymogen. P49862. purified proKLK7, EDANS-DABCYL substrate fluorescence; 100% is mature enzyme control, 0% vehicle. activation, % at 7 µM. actives 0.9% (n = 370,000). AID 652039;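 active = activation above the mean of all tested compounds plus 3 SD, computed per campaign excluding outliers beyond control limits, cut at about 13% in these data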
# ADAM10 inh = ADAM10 inhibition, QFRET primary screen; recombinant ADAM10, EDANS/DABCYL FRET peptide cleavage, 3 h; actives 0.62% (n = 370,000); AID 720582; inhibition, % at 7 µM;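 active = inhibition above a per-campaign cutoff equal to the mean of compounds falling between control-based bounds plus 3 SD, cut at about 20% in these data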;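 also: 0% = DMSO wells while the 100% control is not disclosed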
# proKLK7 act conf = confirmation of human kallikrein-7 zymogen activators. activation, % at 7 µM. purified proKLK7, EDANS-DABCYL substrate fluorescence; scaled: vehicle 0, mature enzyme 100. actives 68% (n = 3,200). shares compounds with KLK7 zymogen act. AID 686949;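 active = activation, as change over the incubation, above the mean of all tested compounds plus 3 SD, cut at about 13% in these data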
# EDANS-DABCYL int = fluorescence interference counter-screen for KLK7 activators | shares compounds with KLK7 zymogen act | actives 80% (n = 3,200) | AID 686952 | EDANS-DABCYL substrate fluorescence interference, no enzyme, 4 h; solvent 0%, active enzyme control 100% | activation, % at 7 µM;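 active = activation above the all-compound mean plus 3 SD, ignoring values outside control-based bounds, cut at about 4.8% in these data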;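 also: value is the 4 h activation minus the activation read at time zero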
# K7 EDANS ctr = optically interferes with EDANS-DABCYL fluorescence, kallikrein-7 activator counter-screen. shares compounds with KLK7 zymogen act. EDANS-DABCYL peptide fluorescence interference, no enzyme. EC50, µM. actives 20% (n = 250);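 active = compounds that raise the fluorescence signal in this interference counterscreen, with EC50 at or below 10 µM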;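 also: intact quenched peptide substrate alone read at 355 nm excitation and 520 nm emission; signal is fluorescence gain from T0 to T4 after four hours at room temperature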
# * marks the source's active call; other numbers are inactive results; i = inactive; x = no result shown.
SMILES,PLCb3 inh,PLCg1 inh,ADAM17 inh,KLK7 zymogen act,ADAM10 inh,proKLK7 act conf,EDANS-DABCYL int,others
CNc1cncc(-c2ccc(OC)cc2)n1,i,-455,i,25*,i,49*,41*,K7 EDANS ctr=>70
COC(=O)[C@]12C[C@H](CC(=O)NCc3cccc4ccccc34)C(=O)N(Cc3ccc4c(c3)OCO4)C1=C[C@H](C(C)C)O[C@@H]2C1CC1,2,0,3,0,12,x,x,
Cc1ccc(S(=O)(=O)N2CCCC2C(=O)NCCc2nc3ccccc3[nH]2)cc1 (stereo not given),3,2,-1,0,1,x,x,
C=CCn1c(N)c(C(=O)OC(C)CC)c2nc3ccccc3nc21 (stereo not given),i,i,i,69*,i,-33,-19,
O=C(CCN1C(=O)C2C3C=CC(C3)C2C1=O)NCCc1ccccc1Cl (stereo not given),2,0,-4,1,4,x,x,
COc1cc(C2Nc3ccccc3C(=O)N2c2ccccc2OC)ccc1O (stereo not given),-149,-123,-79,13*,-251,15*,17*,
CCCNc1nc2nc3ccccn3c(=O)c2cc1C(=O)NCCN1CCOCC1,-275,-165,-377,26*,i,21*,20*,
COC(=O)[C@]12C[C@H](CC(=O)NCCCCc3ccccc3)C(=O)N(Cc3ccco3)C1=C[C@H](C1CCCC1)O[C@@H]2C,2,-2,1,0,16,x,x,
O=S(=O)(Nc1ccc(-c2nc3cccnc3s2)cc1)c1ccccc1F,i,i,i,99*,i,66*,73*,
O=C(Cc1cccc(C(F)(F)F)c1)Nc1ccc(S(=O)(=O)N2CCCC2)cc1,-6,1,6,0,16,x,x,
CCOc1c2ccc(C(=O)NCc3ccc(OC)cc3)cc2nn1CCOC,-461,-366,-246,13*,i,-4,-5,
COc1ccccc1CNc1cncnc1,-25,-11,-26,0,-53,x,x,
COC(=O)[C@H](C)N(CCc1cn(Cc2ccccc2)nn1)S(=O)(=O)c1ccccc1Br,2,3,-3,0,-13,x,x,
O=c1c(-c2cccs2)nc2ccccc2n1C(c1ccccn1)c1nc2ccccc2[nH]1 (stereo not given),-338,-237,-311,17*,i,13,14*,
CCOC(=O)CSc1nc2nc(Cl)c(Cl)nc2[nH]1,-302,-209,i,36*,i,30*,31*,
COCCN1C=C(C(=O)OC)C(c2ccc(Cl)cc2)C(C(=O)OC)=C1,i,i,i,31*,i,-71,-71,
CCS(=O)(=O)N1CCC(C(=O)Oc2ccccc2OC)CC1,-3,0,-3,0,-2,x,x,
Cc1cccn2c(=O)c3cc(C#N)c(=NC(=O)c4ccccc4)n(Cc4ccco4)c3nc12,i,i,i,45*,i,27*,17*,K7 EDANS ctr=7.8*
NC(=O)[C@@H]1CC2(CC(c3cccc(NC(=O)CC(c4ccccc4)c4ccccc4)c3)=NO2)CN1C(=O)[C@@H]1CCC(=O)N1 (stereo not given in full),4,6,5,1,3,x,x,
CCCOc1ccccc1Cn1c(=O)oc2ccc(C)cc21,0,-1,-2,1,1,x,x,
CC1Cc2ccccc2N1C(=O)COC(=O)c1ccccc1NCCO (stereo not given),i,i,-474,12,i,x,x,
CCOC(=O)CC1(C)NC(=O)c2c(C)sc(C(=O)OCC)c2N1 (stereo not given),i,i,-236,13*,i,-16,-22,
CNC(=S)NNC(=O)c1cccn(Cc2cccc(Cl)c2)c1=O,-20,-15,-24,15*,-150,30*,34*,
CCOC(=O)C1CCCN(C(=O)Cn2nc(C)n3c(cc4c(OC)cccc43)c2=O)C1 (stereo not given),i,-438,i,18*,i,8,6.4*,
CCCCN(CC)Cc1c(O)ccc2c3c(c(=O)oc12)CCC3,i,i,i,62*,i,68*,72*,
